Source: PubChem BioAssay (NCATS)
Records with an inconclusive call do not appear. Calls of active or inactive are those of the source. Calls follow the shape of the dose curve; as a rule, active = well fitted cell-killing curve with a large enough effect; inconclusive = small, poorly fitted or top-dose-only effect, or effect the other way; inactive = flat fitted curve, though single readings scatter.

Tests used:
Assay in all cases: Primary qHTS to identify gynecologic anti-cancer compounds using libraries of approved drugs and bioactive compounds (AID 1345084); also: nearly all actives have a fitted effect of over 55% in size
C33A = conditions: Gynecologic cancer cell panel viability, ATPlite luminescence, 48 h; series mostly up to 57.5 µM
Outline: (§1)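 Five-point cytotoxicity, 48 h drug exposure at 37 C, 5% CO2, on cells seeded 16 h beforehand. ATP content read by ATPlite luminescence.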

CAOV3 = conditions: Gynecologic cancer cell panel viability, ATPlite luminescence, 48 h; series mostly up to 57.5 µM
Outline: as §1

CASKI = conditions: Gynecologic cancer cell panel viability, ATPlite luminescence, 48 h; series mostly up to 57.5 µM
Outline: as §1

Es-2 = conditions: Gynecologic cancer cell panel viability, ATPlite luminescence, 48 h; series mostly up to 57.5 µM
Outline: as §1

HeLa = conditions: Gynecologic cancer cell panel viability, ATPlite luminescence, 48 h; series mostly up to 57.5 µM
Outline: as §1

Hek293T = conditions: Gynecologic cancer cell panel viability, ATPlite luminescence, 48 h, control line for the selectivity index; series mostly up to 57.5 µM
Outline: as §1

JEG-3 = conditions: Gynecologic cancer cell panel viability, ATPlite luminescence, 48 h; series mostly up to 57.5 µM
Outline: as §1

OV90 = conditions: Gynecologic cancer cell panel viability, ATPlite luminescence, 48 h; series mostly up to 57.5 µM
Outline: as §1

PA-1 = conditions: Gynecologic cancer cell panel viability, ATPlite luminescence, 48 h; series mostly up to 57.5 µM
Outline: as §1

SKOV3 = conditions: Gynecologic cancer cell panel viability, ATPlite luminescence, 48 h; series mostly up to 57.5 µM
Outline: as §1

Tov-21-G = conditions: Gynecologic cancer cell panel viability, ATPlite luminescence, 48 h; series mostly up to 57.5 µM
Outline: as §1

Tov112D = conditions: Gynecologic cancer cell panel viability, ATPlite luminescence, 48 h; series mostly up to 57.5 µM
Outline: as §1
% is scaled to controls: 0 for no effect and ±100 for the full control effect.

C=C(C(=O)O)[C@@H]1CC[C@H](C)[C@@H]2CC(=O)C(C)=C2C1
inactive: Potency (C33A) | Potency (CAOV3) | outcome (CASKI) | Potency (Es-2) | Potency (HeLa) | Potency (Hek293T) | Potency (JEG-3) | Potency (OV90) | Potency (PA-1) | Potency (SKOV3) | Potency (Tov-21-G) | Potency (Tov112D)

CC(C)C(O)(CO)CCO[C@@H]1O[C@H](CO[C@H]2OC[C@](O)(CO)[C@H]2O)[C@@H](O)[C@H](O)[C@H]1O (stereo partly drawn)
inactive: Potency (C33A) | Potency (CAOV3) | outcome (CASKI) | Potency (Es-2) | Potency (HeLa) | Potency (Hek293T) | Potency (JEG-3) | Potency (OV90) | Potency (PA-1) | Potency (SKOV3) | Potency (Tov-21-G) | Potency (Tov112D)

C/C=C(\C)C(=O)OC1CC2C(CC=C3CC(OC4CC(OC)C(OC5CC(OC)C(OC6CC(OC)C(OC7CC(OC)C(OC8CC(OC)C(OC9OC(CO)C(O)C(O)C9O)C(C)O8)C(C)O7)C(C)O6)C(C)O5)C(C)O4)CCC32C)C2(O)CCC(C(C)=O)C12C (stereo not drawn)
inactive: activity change, negative = cytotoxicity (C33A) 4.48% [at 6.55 µM] | activity change, negative = cytotoxicity (CAOV3) -9.87% [at 6.55 µM] | activity change, negative = cytotoxicity (CASKI) -6.32% [at 6.55 µM] | activity change, negative = cytotoxicity (Es-2) 2.25% [at 6.55 µM] | activity change, negative = cytotoxicity (HeLa) 6.7% [at 6.55 µM] | activity change, negative = cytotoxicity (Hek293T) -0.353% [at 6.55 µM] | activity change, negative = cytotoxicity (JEG-3) 3.01% [at 6.55 µM] | activity change, negative = cytotoxicity (OV90) -1.21% [at 6.55 µM] | activity change, negative = cytotoxicity (PA-1) -0.231% [at 6.55 µM] | activity change, negative = cytotoxicity (SKOV3) -2.08% [at 6.55 µM] | activity change, negative = cytotoxicity (Tov-21-G) 2.5% [at 6.55 µM] | activity change, negative = cytotoxicity (Tov112D) -1.72% [at 6.55 µM]

C[C@]1(OC(=O)/C=C/c2ccc(O)cc2)C[C@@H](O)[C@]2(O)C=CO[C@@H](O[C@@H]3O[C@H](CO)[C@@H](O)[C@H](O)[C@H]3O)C12 (stereo partly drawn)
inactive: Potency (C33A) | Potency (CAOV3) | outcome (CASKI) | Potency (Es-2) | Potency (HeLa) | Potency (Hek293T) | Potency (JEG-3) | Potency (OV90) | Potency (PA-1) | Potency (SKOV3) | Potency (Tov-21-G) | Potency (Tov112D)

O=C(O)C[C@H]1CCC(=O)[C@@H]1C/C=C\CCO
inactive: Potency (C33A) | Potency (CAOV3) | outcome (CASKI) | Potency (Es-2) | Potency (HeLa) | Potency (Hek293T) | Potency (JEG-3) | Potency (OV90) | Potency (PA-1) | Potency (SKOV3) | Potency (Tov-21-G) | Potency (Tov112D)

CC(=O)OC1C(O)/C(C)=C\C2C(OC(=O)c3ccccc3)C(C)CC2(OC(C)=O)C(OC(C)=O)C(C)/C=C/C(C)(C)C1OC(C)=O (stereo not drawn)
inactive: Potency (C33A) | Potency (CAOV3) | outcome (CASKI) | Potency (Es-2) | Potency (HeLa) | Potency (Hek293T) | Potency (JEG-3) | Potency (OV90) | Potency (PA-1) | Potency (SKOV3) | Potency (Tov-21-G) | Potency (Tov112D)

C/C=C1/C[N+](C)([O-])C2Cc3c([nH]c4ccccc34)C(=O)CC1C2C(=O)OC (stereo not drawn)
inactive: Potency (C33A) | Potency (CAOV3) | outcome (CASKI) | Potency (Es-2) | Potency (HeLa) | Potency (Hek293T) | Potency (JEG-3) | Potency (OV90) | Potency (PA-1) | Potency (SKOV3) | Potency (Tov-21-G) | Potency (Tov112D)

CCC(C)C(=O)OC[C@H]1O[C@H](O[C@H]2O[C@H](CO)[C@@H](O)[C@H](O)[C@H]2O)[C@H](O)[C@@H](O)[C@@H]1O (stereo partly drawn)
inactive: Potency (C33A) | Potency (CAOV3) | outcome (CASKI) | Potency (Es-2) | Potency (HeLa) | Potency (Hek293T) | Potency (JEG-3) | Potency (OV90) | Potency (PA-1) | Potency (SKOV3) | Potency (Tov-21-G) | Potency (Tov112D)

COc1cnc(-c2ccc(Cn3c(CC(C)(C)C(=O)O)c(SC(C)(C)C)c4cc(OC[C@@H]5Cc6ccccc6N5C(C)=O)ccc43)cc2)nc1
inactive: Potency (C33A) | Potency (CAOV3) | outcome (CASKI) | Potency (Es-2) | Potency (HeLa) | Potency (Hek293T) | Potency (JEG-3) | Potency (OV90) | Potency (PA-1) | Potency (SKOV3) | Potency (Tov-21-G) | Potency (Tov112D)

COc1c2c(c(C)c3c1C(=O)OC3)OC1(C)CC(O)C34OC(O)(CCC3(C)C1C2)OC4(C)C (stereo not drawn)
inactive: Potency (C33A) | Potency (CAOV3) | outcome (CASKI) | Potency (Es-2) | Potency (HeLa) | Potency (Hek293T) | Potency (JEG-3) | Potency (OV90) | Potency (PA-1) | Potency (SKOV3) | Potency (Tov-21-G) | Potency (Tov112D)

COC(=O)C[C@@H]1C(C(=O)O)=CO[C@@H](O[C@@H]2O[C@H](CO)[C@@H](O)[C@H](O)[C@H]2O)/C1=C\COC(=O)/C=C/c1ccc(O)c(OC)c1
inactive: Potency (C33A) | Potency (CAOV3) | outcome (CASKI) | Potency (Es-2) | Potency (HeLa) | Potency (Hek293T) | Potency (JEG-3) | Potency (OV90) | Potency (PA-1) | Potency (SKOV3) | Potency (Tov-21-G) | Potency (Tov112D)

COc1cc(/C=C/C(=O)O)ccc1O[C@@H]1O[C@H](CO)[C@@H](O)[C@H](O)[C@H]1O[C@@H]1OC[C@](O)(CO)[C@H]1O
inactive: Potency (C33A) | Potency (CAOV3) | outcome (CASKI) | Potency (Es-2) | Potency (HeLa) | Potency (Hek293T) | Potency (JEG-3) | Potency (OV90) | Potency (PA-1) | Potency (SKOV3) | Potency (Tov-21-G) | Potency (Tov112D)

O=C(Nc1ccn(Cc2c(F)cccc2C(F)(F)F)n1)c1c(F)cccc1F
inactive: activity change, negative = cytotoxicity (C33A) 3.35% [at 11.6 µM] | activity change, negative = cytotoxicity (CAOV3) 17% [at 11.6 µM] | activity change, negative = cytotoxicity (CASKI) 7.64% [at 11.6 µM] | activity change, negative = cytotoxicity (Es-2) 0.101% [at 11.6 µM] | activity change, negative = cytotoxicity (HeLa) 13% [at 11.6 µM] | activity change, negative = cytotoxicity (Hek293T) -2.96% [at 11.6 µM] | activity change, negative = cytotoxicity (JEG-3) 9.68% [at 11.6 µM] | activity change, negative = cytotoxicity (OV90) 0.656% [at 11.6 µM] | activity change, negative = cytotoxicity (PA-1) 10.8% [at 11.6 µM] | activity change, negative = cytotoxicity (SKOV3) 9.68% [at 11.6 µM] | activity change, negative = cytotoxicity (Tov-21-G) 10.6% [at 11.6 µM] | activity change, negative = cytotoxicity (Tov112D) 3.93% [at 11.6 µM]

C=C(C)C1CCC2(C(=O)OC3OC(COC4OC(CO)C(O)C(O)C4O)C(OC4OC(C)C(O)C(O)C4O)C(O)C3O)CCC3(C(=O)O)C(CCC4C5(C)CCC(=O)C(C)(C)C5CCC43C)C12 (stereo not drawn)
inactive: activity change, negative = cytotoxicity (C33A) 2.12% [at 11.6 µM] | activity change, negative = cytotoxicity (CAOV3) 1.66% [at 11.6 µM] | activity change, negative = cytotoxicity (CASKI) -3.34% [at 11.6 µM] | activity change, negative = cytotoxicity (Es-2) -14% [at 11.6 µM] | activity change, negative = cytotoxicity (HeLa) 1.62% [at 11.6 µM] | activity change, negative = cytotoxicity (Hek293T) 0.77% [at 11.6 µM] | activity change, negative = cytotoxicity (JEG-3) -1.16% [at 11.6 µM] | activity change, negative = cytotoxicity (OV90) -0.071% [at 11.6 µM] | activity change, negative = cytotoxicity (PA-1) 8.9% [at 11.6 µM] | activity change, negative = cytotoxicity (SKOV3) -6.38% [at 11.6 µM] | activity change, negative = cytotoxicity (Tov-21-G) 0.715% [at 11.6 µM] | activity change, negative = cytotoxicity (Tov112D) -0.367% [at 11.6 µM]
